Screens from PubChem BioAssay.
Most compounds without a hit are left out; they make up all but 11% or so of the library.
VP16 counter = Gal4-VP16 reporter inhibition counter-screen. Drosophila S2 Gal4-VP16 UAS-luciferase, luminescence, 20 h. Potency, µM (series often up to 53.6 µM), inactives show at the highest dose activity, negative = inhibition, most hits filed as inhibitors. 310,000 tested, 3.5% active. AID 2546;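 further: Gal4-VP16 expression switched on by copper sulfate through the metallothionein promoter; potency means the concentration at half of the fitted maximal effect; on the % scale 0 is the no-effect control and ±100 the full control effect; nearly all actives have a fitted effect of over 50% in size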
IL-1B inflam inh = inhibitors of inflammasome signaling (IL-1 beta secretion). THP-1 LPS/ATP IL-1B secretion, AlphaLISA, 16 h; active compounds read low. AID 743279. activity change, % at 57.5 µM. 360,000 tested, 4.7% active; in the data active means activity change below about -50%; inconclusive means mostly about -30% to -49%; further: on the % scale 0 is the no-effect control and ±100 the full control effect
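THP-1 cells pretreated 1 hr with compounds (up to 57.5 uM final), then stimulated with LPS (250 ng/mL final) plus ATP (1.25 mM final); secreted IL-1B measured by AlphaLISA after 16 hr, decreased signal indicating inhibition.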
SW480 rerep = inducers of DNA re-replication in SW480 colon cancer cells; SW480 DNA re-replication, Hoechst DNA content imaging, 48 h; Potency, µM (titrated, usually from 46.1 µM), for inactives: at the top dose re-replication activation, hits mostly activators; 340,000 tested, 1.8% active; further: potency means the concentration at half of the fitted maximal effect; % of control where 0% means no effect; nearly all actives have a fitted effect of over 55% in size
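First, 250 cells per well were seeded. Next, compound or vehicle (23 nL) was pinned in, plates sat 48 hr at 37 C. Finally Hoechst was added for 40 min before fluorescence scanning.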
RORg inh = blocks mouse ROR gamma transcriptional activity; P51450; Drosophila S2 Gal4-RORgamma UAS-luciferase reporter, 20 h; Potency, µM (series often up to 53.6 µM), inactives show at the top dose activity change, negative = inhibition, actives largely listed as inhibitors; 310,000 tested, 5.4% active; AID 2551; further: potency means the concentration at half of the fitted maximal effect; on the % scale 0 is the no-effect control and ±100 the full control effect; nearly all actives have a fitted effect of over 60% in size
Target sequence (P51450 whole entry, looked up, the tested form may be a part): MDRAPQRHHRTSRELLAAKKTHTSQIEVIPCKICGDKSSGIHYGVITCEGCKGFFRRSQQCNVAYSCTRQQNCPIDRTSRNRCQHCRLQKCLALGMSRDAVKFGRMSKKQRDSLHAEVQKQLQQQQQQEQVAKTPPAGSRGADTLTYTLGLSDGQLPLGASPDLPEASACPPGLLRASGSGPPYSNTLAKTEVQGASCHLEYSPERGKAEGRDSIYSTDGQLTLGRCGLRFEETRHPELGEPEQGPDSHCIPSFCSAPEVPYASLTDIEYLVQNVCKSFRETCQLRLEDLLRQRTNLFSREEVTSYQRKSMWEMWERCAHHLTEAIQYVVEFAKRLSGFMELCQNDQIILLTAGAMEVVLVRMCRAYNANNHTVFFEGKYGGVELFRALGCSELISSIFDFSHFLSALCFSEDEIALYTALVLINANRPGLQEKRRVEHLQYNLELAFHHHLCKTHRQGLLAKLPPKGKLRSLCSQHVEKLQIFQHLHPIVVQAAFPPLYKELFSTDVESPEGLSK
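Stable Schneider cell line, Gal4 DNA-binding domain fused to ROR gamma, UAS-luciferase. Cmpd 1 hr RT → CuSO4 700 uM final → 20 hr RT → luciferase reagent 10 min → luminescence.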
MCF10A rereplic = inducers of DNA re-replication in MCF 10A breast cells. MCF 10A DNA re-replication, Hoechst nuclear intensity, 48 h. Potency, µM (titrated, usually from 46.1 µM), for inactives: at the top dose activity, positive = re-replication, most hits filed as activators. 350,000 tested, 2.9% active. AID 624296; further: potency means the concentration at half of the fitted maximal effect; % of control where 0% means no effect; nearly all actives have a fitted effect of over 50% in size
Numbers without * were called inactive; i = inactive; ? = inconclusive; / = no result shown; [ ] = dose if it differs, or a comment. Unless noted, the call rests on the fitted dose curve; in most records, active means well fitted curve in the direction sought with a large enough effect; inconclusive means small, poorly fitted or top-dose-only effect, or another doubt; inactive means no such curve, though single readings can be large; an effect the other way counts as inactive or inconclusive.

SMILES	VP16 counter	IL-1B inflam inh	SW480 rerep	RORg inh	MCF10A rereplic
CCOC(=O)[C@]12CCCC=C1N(Cc1cccc3ccccc13)C(=O)[C@H](CC(=O)NCc1ccc(OC)c(OC)c1)C2	/	-69*	/	/	/
c1ccc(COC[C@@H]2CO2)cc1	2%	/	/	-1%	/
CSCCC(C(=O)Nc1c(C)cccc1C)n1c(-c2cnc(C)cn2)nc2ccccc21 (centres undefined)	/	-12	/	/	/
Cc1cccc(NC(=O)CSc2nc3ccccc3nc2N2CCCC2)c1	2%	?	25%	-5%	21µM*
Cc1cc(C)c2cccc(NC(=S)NC(=O)c3ccccc3)c2n1	3.2µM*	22	4.1µM*	?	19%
O=C(CCN1C(=O)/C(=C/c2ccccc2Cl)SC1=S)N1CCCC1	-13%	-64*	15µM*	8.9µM*	?
N#Cc1c(C(F)(F)F)cc(-c2ccc(Cl)cc2)[nH]c1=O	1%	40	?	?	4.6µM*
c1ccc2nc3c(cc2c1)CCCCC3	-1%	15	18µM*	44%	?
C=CCc1cccc(C2NC(C(=O)O)CCC2C)c1 (centres undefined)	-6%[10 µM]	/	/	-6%[10 µM]	/
CCN(CC)CCCNC(=O)c1oc2ccc(S(=O)(=O)N3CC(C)CC(C)C3)cc2c1C (centres undefined)	-4%	-52*	?	-37%	36%
COCCOC(=O)c1[nH]c2c(c1C)C(=O)CC(c1cc(OC)c(OC)c(OC)c1)C2 (centres undefined)	?	-21	3%	?	17%
Cc1cc2cc(CNC(=O)C3CC3)ccc2n1C	-7%	0	-6%	1%	0%
CCOC(=O)N=Nc1c(O)n(Cc2ccccc2)c2ccccc12	-1%	-2	-8%	?	1%
CNC(=O)OCc1snc(-c2ccccc2)c1COC(=O)NC	/	7	/	/	/
O=C(NCCN1C(=O)S/C(=C\c2ccc(Cl)c(Cl)c2)C1=O)C1COc2ccccc2O1 (centres undefined)	3%	-56*	5%	16%	5%
COc1cccc(/C=C2\SC(=S)N(CCCC(=O)N(CCO)c3ccccc3)C2=O)c1	2.5µM*	-56*	?	7.1µM*	?
C=CCNC(=O)/C(C#N)=C/c1c(C)nn(-c2ccccc2)c1Cl	13µM*	-68*	23%	?	?
O=C(N/N=C\c1ccc(Cl)s1)c1cccs1	5.6µM*	-22	-4%	5.6µM*	-3%
Cc1nccn1-c1ccc(NC(=O)[C@H]2O[C@@H](n3ccc(N)nc3=O)[C@H](O)[C@@H]2O)cc1	/	22	/	/	/
N#C/C(=C\c1c(Cl)cccc1Cl)c1nc2ccccc2[nH]1	-19%	-93*	?	-31%	?
COc1ccc(/C=N/NC(=S)NC2CCS(=O)(=O)C2)cc1 (centres undefined)	4.5µM*	-2	-3%	7.1µM*	6%
CCCCNC(=S)N=Nc1c(O)n(Cc2ccccc2)c2ccccc12	6.3µM*	-27	7%	6.3µM*	?
COc1ccc(C(=O)N(C)CCCC2CCCC2)cc1OC1CCN(C(C)C)CC1	-1%	?	15%	-17%	?
CC1=C(CO)C(=O)OC([C@@H](C)C2CC[C@H]3C4C[C@H]5O[C@]56[C@@H](O)C=CC(=O)[C@]6(C)C4CC[C@]23C)C1 (some centres undefined)	?	-107*	?	?	2.3µM*
Cc1cc(C)n2nc(C(=O)N/N=C/c3cccs3)nc2n1	3%	-2	-2%	15%	-1%
SMILES	VP16 counter	IL-1B inflam inh	SW480 rerep	RORg inh	MCF10A rereplic
CCC(=O)NC(c1cccc([N+](=O)[O-])c1)c1c(O)ccc2ccccc12 (centres undefined)	0%	?	5%	1%	4%
COc1cc(NC(=O)CCl)ccc(=O)c1	/	-14	/	/	/
CN1C(=O)[C@@H]2[C@@H]3C[C@@H]([C@H]4ON=C(c5ccc(Cl)cc5)[C@@H]34)[C@@H]2C1=O	0%	-5	-2%	24%	0%
COc1cccc2sc(N(CCN(C)C)C(=O)c3ccc4c(c3)CCCC4)nc12	-5%	i	-21%	-10%	-4%
Cc1ccc(C)n1/N=C1/NC(=O)CS1	4%	19	-2%	-41%	1%
Cc1cc(CC(C)CC(C)(C)C)n(O)c(=O)c1 (centres undefined)	3.2µM*	/	?	1.1µM*	11µM*
CC(C)(C)NC(=O)C(c1ccncc1)N(Cc1cccs1)C(=O)Cn1nnc(-c2ccc(F)cc2)n1 (centres undefined)	-3%	0	20%	28%	10µM*
O=C(O)/C=C/c1ccc2ccccc2n1	-5%	-71*	-11%	44%	-13%
CN(C)c1ccc(-c2cc3ccccc3c(=O)o2)cc1	/	18	13µM*	/	15µM*
CC1(C)CC(=O)C=C(c2cccc(OC(=O)c3ccc(-c4ccccc4)cc3)c2)C1=O	/	-2	/	/	/
CCCn1c(NCc2cc(OC)ccc2OC)nc2ccccc21	11µM*	-15	5%	5µM*	1%
Cc1ccc2cccnc2c1NC(=S)NC(=O)c1ccccc1	3.5µM*	26	10%	1.3µM*	14%
CC12CCC=CC1C(c1cccc(Br)c1)N(Cc1ccccc1)C2=O (centres undefined)	13µM*	/	/	?	/
C[C@@H]1CN([C@H](C)CO)C(=O)c2cc(C#CC3CC3)cnc2O[C@H]1CN(C)S(C)(=O)=O	/	12	/	/	/
O=C1[C@H]2[C@@H](c3ccc(C(F)(F)F)cc3)N[C@]3(CCCN(Cc4ccc(F)cc4)C3=O)[C@H]2C(=O)N1Cc1ccccc1	/	-56*	/	/	/
O=C(Nc1ccc(F)c(Cl)c1)c1cc(C2CCCN(C(=O)CCc3ccccc3)C2)on1 (centres undefined)	/	-7	/	/	/
O=C(Cn1nnc2ccccc21)Nc1ccccc1[N+](=O)[O-]	-5%	-79*	3%	1%	-15%
COc1ccc(NC(=O)c2cc(C3CCCCN3C(=O)c3ccc4c(c3)CCO4)on2)c(C)c1 (centres undefined)	/	-24	/	/	/
CCc1ccc(S(=O)(=O)N2CC(=O)Nc3ccccc32)cc1	6%	0	?	10%	-6%
CN(Cc1ccco1)c1ncncc1-c1cccc(C#N)c1	-8%	/	/	-6%	/
Cc1ccc(-c2c(C(=O)N/N=C/c3ccc(OC(C)C)cc3)nnn2-c2nonc2N)cc1	?	41	-1%	-98%	1%
CCOc1cccc2sc(N(CCCN(C)C)C(=O)c3ccc(C(=O)c4ccccc4)cc3)nc12	-26%	-88*	?	?	5%
COc1ccc(CNC(=O)/C=C/[C@H]2O[C@@H](n3ccc(=O)[nH]c3=O)[C@H](O)[C@@H]2O)cc1	/	29	/	/	/
